Compound activity (PubChem)
Compounds with a hit are over-represented: about 7.5% of the library has one in this group of screens.
NPC1 prom act: qHTS Assay for NPC1 Promoter Activators | Huh7 NPC1 promoter luciferase reporter, 24 h | Potency, µM (series often up to 9.22 µM), for inactives: at the highest dose activation, usual class: activators | hit rate 2.4% among 320,000; also: % of control where 0% means no effect; nearly all actives have a fitted effect of over 60% in size
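Stable NPC1-promoter luciferase Huh7 line; cpd (DMSO) 24 h, 37 °C, 5% CO2; Amplite luciferase reagent 10 min RT; luminescence readout. qHTS format.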
SMN2 splice up: qHTS Assay for Enhancers of SMN2 Splice Variant Expression | HEK293 SMN2-luciferase splicing reporter, luminescence, 30-36 h | Potency, µM (highest dose often 46.1 µM), for inactives: top-dose activity change, positive = activation, actives largely listed as activators | hit rate 2.8% among 210,000 | AID 1458, 2008; also: % of control where 0% means no effect; nearly all actives have a fitted effect of over 55% in size
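HEK293 cells carry an SMN2 […]–luciferase reporter in which exon 7 inclusion puts luciferase in frame. Cells were plated 10-12 h before compound addition, then incubated 30-36 h at 37C. ONE-Glo luminescence was read; sodium butyrate at 4.5 mM final served as control.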
FLuc modulator: qHTS profiling assay for firefly luciferase inhibitor/activator using purifed enzyme and Km concentrations of substrates (counterscreen for miR-21 project); hit rate 6.9% among 360,000; purified FLuc, Km substrates, luminescence inhibition; Potency, µM (series often up to 57.5 µM), inactives show at the highest dose activity change, negative = inhibition, hits mostly inhibitors; Luciferin 4-monooxygenase (Photinus pyralis), P08659;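 also: plate controls were vehicle for no effect and reference inhibitor for full effect; nearly all actives have a fitted effect of over 55% in size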
Target sequence (P08659 whole entry, looked up): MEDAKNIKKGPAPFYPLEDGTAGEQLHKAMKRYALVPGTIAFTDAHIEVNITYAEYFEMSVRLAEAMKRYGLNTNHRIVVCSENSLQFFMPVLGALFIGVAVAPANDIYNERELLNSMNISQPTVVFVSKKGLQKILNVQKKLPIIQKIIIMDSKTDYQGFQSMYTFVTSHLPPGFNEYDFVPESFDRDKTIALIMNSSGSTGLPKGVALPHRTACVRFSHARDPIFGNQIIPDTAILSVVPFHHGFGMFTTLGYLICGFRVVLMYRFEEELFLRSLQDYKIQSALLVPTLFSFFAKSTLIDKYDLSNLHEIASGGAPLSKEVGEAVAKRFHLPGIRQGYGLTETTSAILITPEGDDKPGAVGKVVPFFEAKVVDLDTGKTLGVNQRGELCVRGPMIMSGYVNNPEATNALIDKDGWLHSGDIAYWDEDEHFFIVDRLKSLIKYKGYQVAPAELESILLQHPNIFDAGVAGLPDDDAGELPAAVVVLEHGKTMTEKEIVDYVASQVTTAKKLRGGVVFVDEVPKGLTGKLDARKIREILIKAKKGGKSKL
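Biochemical qHTS of compounds, final roughly 60 µM downward over six points, against 10 nM purified firefly luciferase using Km concentrations of substrates (10 uM D-luciferin, 10 uM ATP) in Tris acetate pH 7.5 buffer; luminescence output.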
ELG1 genotoxic: qHTS screen for small molecules that induce genotoxicity in human embryonic kidney (HEK293T) cells expressing luciferase-tagged ELG1 | hit rate 1.3% among 330,000 | HEK293T ELG1-luciferase reporter, luminescence, 16 h | Potency, µM (top dose mostly 46 µM), for the others: at the top dose activity change, positive = activation, hits mostly activators; also: % of control where 0% means no effect; nearly all actives have a fitted effect of over 60% in size
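HEK293T cells expressing luciferase-tagged ELG1 were treated with compound or DMSO for 16 hr at 37°C. Luciferase activity was then read after 30 min with ONE-Glo at room temperature; rising signal flags genetic stress.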
Rab9 prom act: qHTS Assay for Rab9 Promoter Activators. Huh7 Rab9 promoter-luciferase reporter, luminescence, 24 h. AID 485297, 2010. hit rate 2.8% among 320,000. Potency, µM (highest dose often 9.22 µM), for inactives: top-dose activation, negative = inhibition, hits mostly activators; also: % of control where 0% means no effect; nearly all actives have a fitted effect of over 60% in size
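Luminescence read-out: Huh7 cells stably expressing Rab9-luciferase, treated 24 h with compound at 37 °C, then lysed with luciferase reagent for 10 min at ambient before reading.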
* hit, by the source's call; ? = inconclusive; . = no result given; [ ] = remark or other dose. Calls follow the shape of the dose curve; as a rule, active = well fitted curve in the direction sought with a large enough effect; inconclusive = small, poorly fitted or top-dose-only effect, or another doubt; inactive = no such curve, though single readings can be large; an effect the other way counts as inactive or inconclusive. Potency is read from the fitted curve at half-maximal effect.

SMILES	NPC1 prom act	SMN2 splice up	FLuc modulator	ELG1 genotoxic	Rab9 prom act
Cc1cc(C(=O)COC(=O)c2ccc[nH]c2=O)c(C)n1C	22%	-28%	9.5µM*	?	30%
CCCn1c(NCc2ccccn2)nc2ccccc21	1%	13%	-17%	5%	14%
COCCn1c(C)cc(C(=O)CSc2nc3ccccc3s2)c1C	0.35µM*	-77%	0.54µM*	?	0.5µM*
CC(=O)c1cccc(NC(=O)Nc2ccc3c(c2)N(C)C(=O)CS3)c1	1%	-19%	15µM*	-31%	-10%
CC(=O)c1c(C(C)=O)c(C)n(NC(=O)c2ccncc2)c1C	-1%	25µM*	5%	3%	-2%
Cc1ccc2nc(-c3ccccc3)cc(C(=O)N3CCN(c4ccccc4O)CC3)c2c1	14%	.	13µM*	-28%	4%
O=C(CSc1nnc(NC(=O)c2c(F)cccc2F)s1)Nc1ccc(F)cc1	?	.	-4%	19%	2.2µM*
COC(OC)c1ccnc(-c2ccc(OC(=O)c3cccs3)cc2)n1	2%	18%	21µM*	0%	13%
O=C(Nc1nc(=O)c2ccccc2s1)c1ccc(Cl)cc1	2.8µM*	13µM*	1.1µM*	1.8µM*	2.5µM*
O=C1/C(=C\c2ccccc2)CCc2c1[nH]c1ccccc21	?	11µM*	2.7µM*	1.5µM*	?
CC(C)OC(=O)CSc1nc(N)c(C#N)c(-c2ccco2)c1C#N	0%	-20%	-10%	-2%	-1%
COc1ccc(CN(C(=O)c2cc3ccccc3oc2=O)C2CCCCC2)cc1OC	20%	25%	27µM*	2%	17%
O=C(COC(=O)c1cccc(S(=O)(=O)N2CCOCC2)c1)NCc1ccccc1	.	.	.	10%	.
Cc1ccc2nc(-c3ccc(NC(=S)NC4CC(C)(C)NC(C)(C)C4)cc3)sc2c1	?	?	11µM*	?	?
COc1cc(SC)ccc1C(=O)Nc1ncc(Cl)cc1Cl	4µM*	13µM*	2.4µM*	?	1.6µM*
Cc1c(C)c(C)c2[nH]c(-c3ccc4c(c3)OCO4)nc2c1C	19%	.	4.8µM*	-10%	17%
O=C(N/N=C/c1ccc(Cl)cc1)c1sccc1OCc1ccc(F)cc1	-15%	?	?	?	-11%
CCc1ccccc1Nc1nn2c(=O)c3ccc(C(=O)NCc4ccc(C)cc4)cc3nc2s1	.	.	5%	.	.
O=C(CN1CCCc2ccccc21)N/N=C/c1ccc(O)cc1O	-13%	-3%	15µM*	21µM*	-18%
Oc1[nH]c2ccccc2c1N=Nc1ccc(F)cc1	23%	-12%[1.84 µM]	4.8µM*	?	?
CCOc1cc(C)c(Cl)cc1S(=O)(=O)N1CCCC1	-1%	-21%	-3%	3%	-14%
O=C(O)c1cc(N/N=C/c2ccc(-c3ccccc3)cc2)ccc1Cl	0.089µM*	.	0.76µM*	0.46µM*	0.1µM*
COc1cc(OC)c(C=O)c(OC(=O)N2CCOCC2)c1	0%	.	-2%	-1%	-11%
Cc1ccc2nc(COc3ccc(Cl)cc3)cc(=O)n2c1	3.5µM*	13µM*	?	23%	1.3µM*
COC(=O)c1n[nH]n(-c2ccc(F)c(Cl)c2)c1=O	1%	.	?	1%	7%
SMILES	NPC1 prom act	SMN2 splice up	FLuc modulator	ELG1 genotoxic	Rab9 prom act
COc1ccc(/C=N/Nc2ncnc3sc4c(c23)CCCC4)cc1OC	11%	21%	2.7µM*	0%	8%
CSc1ccc(-c2nc(CSCC(=O)NC3CC3)c(C)o2)cc1	-1%	.	?	3%	-11%
COC(=O)/C=C(\C)N=Nc1c(O)[nH]c2ccccc12	2%	.	24µM*	3%	0%
O=C(c1cccs1)c1coc2ccc(O)cc12	-1%	-7%	?	?	16%
O=C(C1CC(c2ccccc2O)=NO1)N1CCCCC1 (stereo not given)	?	0.16µM*	15µM*	13µM*	4.5µM*
O=C(O)CCN1C(=O)CC(N2C(=O)/C(=C/c3ccc(Cl)cc3)SC2=S)C1=O (stereo not given)	-5%	1%	19µM*	-6%	0%
Nc1ccc(Nc2nc(-c3cccs3)cs2)cc1	-3%	.	-1%	-3%	-4%
COc1ccc(C2CC(c3ccc(OC)c(OC)c3)=NN2S(C)(=O)=O)cc1 (stereo not given)	1µM*	.	8.5µM*	?	0.5µM*
CC(C)(C)c1ccc(-c2noc(CCC(=O)Nc3cccc(Cl)c3)n2)cc1	.	-40%	?	.	.
COc1ccc(C2(O)CC3CCC(C2)N3c2cc(C)nc(-c3ccccc3)n2)cc1 (stereo not given)	-1%	.	-13%	-7%	0%
CC(C)(C)CC(=O)Nc1nnc(SCC(=O)Nc2ccccc2F)s1	-6%	-15%	-12%	-17%	1%
CN(CC(=O)NC(=O)Nc1ccccc1F)Cc1ccccc1F	.	.	.	1%	.
COc1cc(/C=N/NC(=O)CSc2ccccn2)ccc1O	-5%	.	?	3%	15%
O=C1C2CC=CCC2C(=O)N1c1ccc(NCCc2cccc(F)c2)c([N+](=O)[O-])c1 (stereo not given)	1%	-17%	-3%	-1%	-11%
COc1cc(COC(=O)Oc2ccc(CNC(C)=O)cc2OC)c([N+](=O)[O-])cc1OC	-3%	.	-4%	4%	-5%
O=C(/C=C/c1c(F)cccc1Cl)Nc1ccncc1	29%	-23%	7.6µM*	16%	?
COCC(C)Nc1ncnc2c1cnn2-c1cccc(Cl)c1 (stereo not given)	.	.	13µM*	.	.
CC1Oc2ccccc2N(CC(=O)NC2CC2)C1=O (stereo not given)	-2%	.	1%	0%	0%
Cc1csc(NC(=O)CSc2nnc(NC(=O)NC(C)(C)C)s2)n1	3%	.	6µM*	26%	4%
COc1ccc(CCNS(=O)(=O)c2cc(-c3onc(C)c3C)ccc2OC)cc1OC	.	.	-2%	.	.
